“And” between values parts separate entries of the source, which are not always exact repeats. Identical values can stand only once. The whole screen tested about 5,500 compounds, of which about 2,000 (36%) were called active. Another 18% or so got no clear call; they are omitted. No stated cut-off is given here; in the data, active means normalized growth mostly below about 0.91 (no sharp cut-off); inconclusive means no clear call, values can overlap the other calls; inactive means mostly above about 0.92. The list shows a part of the results.
Assay: chemical genetic growth profiling, strain panel (AID 1159580);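 further: tested at 20 µM; growth read once vehicle control cultures reached saturation at 30 °C; 1 = growth at the plate median or of vehicle wells; lower values mean less growth of the strain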
Conditions: growth OD

Measured: normalized growth

CN=C(NC#N)NCCSCc1nc[nH]c1C
inactive: S. cerevisiae deletion strains, locus YJR075W, strain HOC1, active compounds read low 1.01 | S. cerevisiae deletion strains, locus YKL009W, strain mrt4, active compounds read low 1.03 | S. cerevisiae deletion strains, locus YKL068W, active compounds read low 0.992 | S. cerevisiae deletion strains, locus YKL085W, strain MDH1 (second series), active compounds read low 0.992 | S. cerevisiae deletion strains, locus YKL085W, strain MDH1, active compounds read low 0.992 | S. cerevisiae deletion strains, locus YKL160W, strain elf1, active compounds read low 0.986 | S. cerevisiae deletion strains, locus YKL190W, strain CNB1, active compounds read low 1 | S. cerevisiae deletion strains, locus YKR001C, strain vps1, active compounds read low 0.998 | S. cerevisiae deletion strains, locus YKR026C, strain gcn3, active compounds read low 1 | S. cerevisiae deletion strains, locus YKR091W, strain srl3, active compounds read low 1 | S. cerevisiae deletion strains, locus YLL001W, strain dnm1, active compounds read low 1 | S. cerevisiae deletion strains, locus YLL026W, active compounds read low 0.997 | S. cerevisiae deletion strains, locus YLL041C, strain sdh2, active compounds read low 1 | S. cerevisiae deletion strains, locus YLR027C, strain aat2, active compounds read low 1.01 | S. cerevisiae deletion strains, locus YLR039C, strain RIC1, active compounds read low 1 | S. cerevisiae deletion strains, locus YLR058C, strain SHM2, active compounds read low 0.989 | S. cerevisiae deletion strains, locus YLR102C, strain apc9, active compounds read low 0.985 | S. cerevisiae deletion strains, locus YLR113W, strain HOG1, active compounds read low 1.03 | S. cerevisiae deletion strains, locus YLR221C, strain rsa3, active compounds read low 0.986 | S. cerevisiae deletion strains, locus YLR258W, strain gsy2, active compounds read low 1.02 | S. cerevisiae deletion strains, locus YLR262C, strain YPT6 (second series), active compounds read low 1.01 | S. cerevisiae deletion strains, locus YLR262C, strain YPT6, active compounds read low 1.01 | S. cerevisiae deletion strains, locus YLR268W, strain sec22, active compounds read low 0.955 | S. cerevisiae deletion strains, locus YLR320W, strain mms22, active compounds read low 0.982 | S. cerevisiae deletion strains, locus YLR330W, strain CHS5, active compounds read low 0.991 | S. cerevisiae deletion strains, locus YLR342W, strain FKS1 (second series), active compounds read low 1.01 | S. cerevisiae deletion strains, locus YLR342W, strain FKS1, active compounds read low 1 | S. cerevisiae deletion strains, locus YLR357W, strain rsc2, active compounds read low 0.979 | S. cerevisiae deletion strains, locus YLR370C, strain arc18, active compounds read low 1.01 | S. cerevisiae deletion strains, locus YLR371W, strain rom2, active compounds read low 0.993 | S. cerevisiae deletion strains, locus YLR384C, strain iki3, active compounds read low 0.998 | S. cerevisiae deletion strains, locus YLR418C, strain cdc73, active compounds read low 1.03 | S. cerevisiae deletion strains, locus YML016C, strain PPZ1, active compounds read low 0.997 | S. cerevisiae deletion strains, locus YML032C, strain rad52, active compounds read low 0.986 | S. cerevisiae deletion strains, locus YML120C, strain ndi1, active compounds read low 0.993 | S. cerevisiae deletion strains, locus YML124C, strain tub3, active compounds read low 0.98 | S. cerevisiae deletion strains, locus YMR058W, strain fet3, active compounds read low 1 | S. cerevisiae deletion strains, locus YMR078C, strain ctf18, active compounds read low 0.986 | S. cerevisiae deletion strains, locus YMR125W, strain sto1, active compounds read low 0.996 | S. cerevisiae deletion strains, locus YMR129W, active compounds read low 1 | S. cerevisiae deletion strains, locus YMR205C, strain PFK2, active compounds read low 0.994 | S. cerevisiae deletion strains, locus YMR223W, strain ubp8, active compounds read low 1.02 | S. cerevisiae deletion strains, locus YMR231W, strain pep5, active compounds read low 0.999 | S. cerevisiae deletion strains, locus YMR263W, strain SAP30, active compounds read low 0.998 | S. cerevisiae deletion strains, locus YMR307W, strain GAS1, active compounds read low 1 | S. cerevisiae deletion strains, locus YNL067W, strain RPL9B, active compounds read low 1 | S. cerevisiae deletion strains, locus YNL071W, strain lat1, active compounds read low 1.01 | S. cerevisiae deletion strains, locus YNL128W, strain TEP1, active compounds read low 0.991 | S. cerevisiae deletion strains, locus YNL153C, strain GIM3, active compounds read low 0.994 and 1.05 | S. cerevisiae deletion strains, locus YNL175C, strain NOP13, active compounds read low 1 | S. cerevisiae deletion strains, locus YNL183C, strain NPR1, active compounds read low 1 | S. cerevisiae deletion strains, locus YNL197C, strain WHI3, active compounds read low 1.02 | S. cerevisiae deletion strains, locus YNL209W, strain ssb2, active compounds read low 1 | S. cerevisiae deletion strains, locus YNL224C, strain SQS1, active compounds read low 0.993 | S. cerevisiae deletion strains, locus YNL233W, strain BNI4, active compounds read low 0.988 | S. cerevisiae deletion strains, locus YNL248C, strain rpa49, active compounds read low 0.996 | S. cerevisiae deletion strains, locus YNL250W, strain rad50, active compounds read low 0.953 | S. cerevisiae deletion strains, locus YNL271C, strain bni1, active compounds read low 0.965 | S. cerevisiae deletion strains, locus YNL298W, strain CLA4, active compounds read low 0.971 | S. cerevisiae deletion strains, locus YNL307C, strain MCK1, active compounds read low 0.996 | S. cerevisiae deletion strains, locus YNL322C, strain KRE1 (second series), active compounds read low 0.989 | S. cerevisiae deletion strains, locus YNL322C, strain KRE1, active compounds read low 1 | S. cerevisiae deletion strains, locus YNR049C, strain mso1, active compounds read low 1 | S. cerevisiae deletion strains, locus YNR052C, strain pop2, active compounds read low 1 | S. cerevisiae deletion strains, locus YOL006C, strain TOP1, active compounds read low 1.01 | S. cerevisiae deletion strains, locus YOL012C, strain htz1 0.875 | S. cerevisiae deletion strains, locus YOL147C, strain pex11, active compounds read low 0.973 | S. cerevisiae deletion strains, locus YOR001W, strain rrp6, active compounds read low 0.999 | S. cerevisiae deletion strains, locus YOR061W, strain CKA2, active compounds read low 0.99 | S. cerevisiae deletion strains, locus YOR069W, strain VPS5, active compounds read low 0.99 | S. cerevisiae deletion strains, locus YOR070C, strain gyp1, active compounds read low 0.996 | S. cerevisiae deletion strains, locus YOR080W, strain dia2, active compounds read low 1 | S. cerevisiae deletion strains, locus YOR083W, strain WHI5 (second series), active compounds read low 1.04 | S. cerevisiae deletion strains, locus YOR083W, strain WHI5, active compounds read low 0.981 | S. cerevisiae deletion strains, locus YOR106W, strain vam3, active compounds read low 0.979 | S. cerevisiae deletion strains, locus YOR136W, strain idh2, active compounds read low 0.994 | S. cerevisiae deletion strains, locus YOR144C, strain elg1, active compounds read low 0.983 | S. cerevisiae deletion strains, locus YOR184W, strain ser1, active compounds read low 0.993 | S. cerevisiae deletion strains, locus YOR231W, strain MKK1, active compounds read low 1.03 | S. cerevisiae deletion strains, locus YOR265W, strain rbl2, active compounds read low 0.999 | S. cerevisiae deletion strains, locus YOR270C, strain vph1, active compounds read low 1.02 | S. cerevisiae deletion strains, locus YOR290C, strain snf2, active compounds read low 0.972 | S. cerevisiae deletion strains, locus YOR316C, strain cot1, active compounds read low 0.991 | S. cerevisiae deletion strains, locus YPL051W, strain arl3, active compounds read low 0.991 | S. cerevisiae deletion strains, locus YPL055C, strain LGE1, active compounds read low 1.05 | S. cerevisiae deletion strains, locus YPL078C, strain atp4, active compounds read low 1.01 | S. cerevisiae deletion strains, locus YPL106C, strain sse1, active compounds read low 0.972 | S. cerevisiae deletion strains, locus YPL240C, strain hsp82, active compounds read low 1 | S. cerevisiae deletion strains, locus YPL241C, strain CIN2, active compounds read low 0.995 and 1.01 | S. cerevisiae deletion strains, locus YPL256C, strain CLN2, active compounds read low 1.06 | S. cerevisiae deletion strains, locus YPR119W, strain clb2, active compounds read low 0.978 | S. cerevisiae deletion strains, locus YPR141C, strain kar3, active compounds read low 0.97 | S. cerevisiae deletion strains, locus YPR163C, strain tif3, active compounds read low 0.984 | S. cerevisiae deletion strains, locus YPR167C, strain met16, active compounds read low 0.986 | S. cerevisiae deletion strains, strain wtn01, active compounds read low 1.01 | S. cerevisiae strains, strain wild type, active compounds read low 0.998

Source: PubChem BioAssay AID1159580 (chemical genetic matrix, 2015)
